Experimental data reported in PubChem BioAssay AID504773 (Broad Institute, 2011).
Entries with a potency or affinity are not part of this list.

biological target: Golgi-associated PDZ and coiled-coil motif-containing protein (Homo sapiens) (UniProt Q9HD26); experiment: CAL PDZ peptide-binding inhibitors, dose response, biochemical, fluorescence polarization, Cerulean-tagged CAL PDZ, cherry-picks (AID 504773); details: 1 h; series mostly up to 50 µM; activity change, negative = inhibition: at the top concentration;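 note: 0% = DMSO neutral wells and -100% = excess unlabeled competitor peptide wells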

Activity change, negative = inhibition, inactive:
COn1c(SCc2ccccc2)nc2ccccc2c1=O -44.9%
O=[N+]([O-])c1ccc(N/N=C/c2cccnc2)cc1 2.25%
O=C(O)CCCC(=O)N1N=C(c2ccccc2)CC1c1ccc2c(c1)OCO2 (centres undefined) -37.2%
Oc1ccc(C=Nc2cccc3ccccc23)c(O)c1 9.43%
Cc1cccc(C(=O)Nc2ccc(C(=O)/C=C/c3ccncc3)cc2)c1 21.8%
COc1ccc(/C=N/N2CCN(c3ccccc3OC)CC2)cc1Br -19%
CCN(CC)CCn1c(SCC(=O)NCc2ccccc2)nc2c(sc3ccccc32)c1=O 7.36%
CCOC(=O)C1(CCOc2ccccc2)CCN(CC(O)CO)CC1 (centres undefined) -21.3%
COC(=O)CN1C(=O)N/C(=C/c2cc(Cl)c(OC)c(OC)c2)C1=O -0.528%
CCN(CC)S(=O)(=O)c1cc(C(=O)Oc2ccccc2OC)ccc1OC 14.1%
CSc1cccc(NC(=O)N2CCCC(CNS(=O)(=O)Cc3ccccc3)C2)c1 (centres undefined) -4.47%
O=C(Nc1nc2ccccc2[nH]1)c1cc2ccccc2o1 4.01%
CC(C)(C)c1nn(-c2ccccc2)c2[nH]c(=O)c(C=O)cc12 -49.3%
CCN(CC)CCC(=O)N1c2ccccc2CCc2ccc(NC(=O)OC(C)C)cc21 -39.9%
CCOc1ccc(NC(=O)c2nsc(Cl)c2Cl)cc1 10.5%
O=C(O)CC1(CC(=O)Nc2ccc(Br)cc2)CCCCC1 25.7%
COc1ccc(CC(=O)NCC2CCCN(Cc3cccc(SC)c3)C2)cc1 (centres undefined) 26.5%
CCCCN1CC(O)=C(c2nc(-c3ccc(Cl)cc3)cs2)C1=N 6.58%
CCOC(=O)c1nc(NCCc2ccccc2)sc1C 8.59%
